Test results reported in the supplement of paper PMC10681739.

biological target: T1, ETS1 (UniProt P14921); assay: ETS1 binding intensity (PBM fluorescence), ETS1 alone (arbitrary fluorescence units); higher = stronger binding; details: ETS1 concentration 1 nM; RUNX1 concentration 0 nM
T1 sequence: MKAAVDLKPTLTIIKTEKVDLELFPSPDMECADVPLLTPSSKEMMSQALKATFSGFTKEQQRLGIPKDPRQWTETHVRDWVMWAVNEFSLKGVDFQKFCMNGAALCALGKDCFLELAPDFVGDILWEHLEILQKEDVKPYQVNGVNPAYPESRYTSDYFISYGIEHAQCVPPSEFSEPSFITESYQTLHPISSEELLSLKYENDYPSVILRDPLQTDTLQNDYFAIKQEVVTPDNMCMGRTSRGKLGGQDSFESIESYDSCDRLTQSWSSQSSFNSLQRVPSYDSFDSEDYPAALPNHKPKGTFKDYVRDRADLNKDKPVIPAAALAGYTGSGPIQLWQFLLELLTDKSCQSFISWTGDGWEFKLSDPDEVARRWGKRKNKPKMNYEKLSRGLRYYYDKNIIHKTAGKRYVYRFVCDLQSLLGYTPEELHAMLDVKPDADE

Sequence | ETS1 binding intensity
GCGCAGGTCCCGGATGTTGCGGACAGTATGAGGCAA | 3250
CCCAATTTCCTTTGCTCTGCTGTCTGCCAACCGCAA | 418
CTTTGCAGGAAGCTGGGGTTCACCCACAGCCTTGTT | 749
GAAGGTTGTAGAGGAAGTGGTTTGTTCTTCCTCCTG | 2670
ACACCTCAGGCAGGATGTGGTAGGGGTTGCCCCAGA | 3730
AGCGGCCTGGGAGGAGGATGTGGTTACGTGGAGACC | 1120
GGTCCGGAAACGATTCTGGACCTGCGGGTATATCCA | 1050
ACCCCGGAAGTGTGGGCGCGGCTGCGGTTTAACCCG | 2640
GAAACCCCATGGGCAGGATGTGGGTGAGCTGTCTGG | 3380
AGCCGCCACTTCCTGTCTCTGCGGGTGCATGCTCTT | 3730
CTCTGAGCAGGAAGTGACAAAACCACGCAGGGCAGG | 3150
AGGGAGCCCTCCATTTCCTGCCCACATTTGTCACCT | 2360
CTGCTGGCGTTCCCGGATGTGCGGTGGCGGTGCTAC | 4900
GAGGAAGAGTCTTCCTGTAACCACTAGAGGGCGCTG | 592
GCCCCGGAAGCTCCTTAAGGAGGACCGTGTGGGTTT | 605
TCCCGGCGTTCTTCCGCTGGCTCAGCCGCAAGTACC | 573
ACCACCCACTTCCCGCGCAGTTCCAAACCGCGACCA | 302
GTCACAGGAAAGAAGGAGCCTCGCCTTAACCGCACC | 447
GCTGCTTCCGGCCGCTGGTCGCAGGGCTGCGGGACT | 865
CCCGCTACACAAGGCGGATGTGGTACCCTCACTTGT | 3810

Sequence | ETS1 binding intensity
TTCGGATTCCCGGAAGAACCCGCAGCAGCTCCCAGG | 792
CTTTGTTGAAAAGGATGTGGTCATCTGATCTTGCTG | 1070
TTTTTAAGGTCAGGATGTGGGCACATCTAAGGGGCA | 1330
GTGCAGGGCCCGGAAGCTCAGTGTGGTTAAAGACAT | 2010
AGGAGAACTTCCGCCCTTACTATATTACCGCCGGTA | 1180
GGGGCAGCTTCCGGCAGGAGAGCCCGCATTCCCGGC | 903
ACAACTTCCTGTGGGATTTTTGGTGTCTGCGGCTCA | 818
GAATGACAGAAGCGGAAACCACATGAAAAAGGTGTT | 2010
ACCGGCCGAGCCAACTTCCGGCCGCAGAGGCTGCCG | 5830
CCTTCCTTCCTGCTGTGTACGTTGTGGTCACAGCAC | 419
AGCTTGCGCAGGAAGTCTGCGGCAGGAGGGCGTCCT | 1920
GTCCCACGCGACTTCCTGCGGGAAACATGGCGGCAT | 1520
TGACTTCCTCCTCTTCACTAACAGAAACCTCAATTT | 440
AGCTGCTGTTTTCCGGCTGCGGCACTGGATGAAGGA | 498
GGAGCATCCCGGAAGTCGTCACTGCGGCCGCTCCCG | 6420
TTACAGGGGCCGGAAGTGGCCTGCGGGCGGAGAAGT | 21200
GAGCATAGCCTAGCAGGATGTGGTTAAATACATTTG | 3320
GTTCATCCAGGAAACCCCAACCCAGTGCCGCAGTAT | 538
CTTAGTGGGGCAGGATGTGGTCAGGGAAGCTGATCT | 4440
TAAGCAGGGAATAGAGGAAGTGGTTTTGTCTCAGGC | 3270
